Tau fil binding = qHTS Assay for Tau Filament Binding; recombinant tau filaments, thioflavin S fluorescence, 15 h; filaments grown with octadecylsulfate alongside compound; Potency, µM (highest dose often 57.1 µM), for the others: at the top dose activity change, negative = inhibition; AID 596, 2007; 2% of 71,000 active;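 note: potency is the fitted concentration of half-maximal effect; % is set by controls: 0 for no effect and ±100 for the full control effect; actives lower thioflavin S fluorescence by blocking filaments or displacing dye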
Target sequence (P10636 whole entry, looked up): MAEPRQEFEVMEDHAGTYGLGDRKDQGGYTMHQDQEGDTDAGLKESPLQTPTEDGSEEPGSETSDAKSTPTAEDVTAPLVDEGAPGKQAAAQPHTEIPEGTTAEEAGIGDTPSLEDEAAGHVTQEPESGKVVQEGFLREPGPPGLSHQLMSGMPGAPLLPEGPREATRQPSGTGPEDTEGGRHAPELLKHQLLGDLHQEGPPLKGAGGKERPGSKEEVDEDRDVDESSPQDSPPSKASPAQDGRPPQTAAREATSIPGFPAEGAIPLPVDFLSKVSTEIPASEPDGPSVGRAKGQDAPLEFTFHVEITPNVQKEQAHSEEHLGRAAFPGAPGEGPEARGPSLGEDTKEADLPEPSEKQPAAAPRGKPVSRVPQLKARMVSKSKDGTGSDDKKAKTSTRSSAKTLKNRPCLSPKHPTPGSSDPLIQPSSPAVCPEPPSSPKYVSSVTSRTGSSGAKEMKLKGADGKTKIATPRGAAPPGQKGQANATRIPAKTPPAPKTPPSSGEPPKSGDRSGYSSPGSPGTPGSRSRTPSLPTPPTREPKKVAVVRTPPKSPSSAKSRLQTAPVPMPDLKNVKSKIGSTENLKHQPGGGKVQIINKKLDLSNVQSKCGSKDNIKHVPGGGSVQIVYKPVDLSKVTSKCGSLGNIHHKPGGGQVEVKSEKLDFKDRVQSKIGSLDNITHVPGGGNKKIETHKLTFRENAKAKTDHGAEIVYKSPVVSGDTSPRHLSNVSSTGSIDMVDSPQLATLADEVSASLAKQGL
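Thioflavine S fluorescence (ex 450, em 510 nm) reports filaments formed from 1 uM human tau plus 30 uM ODS over 15 h at 37 C (10 mM HEPES pH 7.4, 100 mM NaCl, 5 mM DTT); compounds displacing dye or blocking filaments lower signal.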
Pol III holo inh = qHTS Assay for Inhibitors of DNA Polymerase III Holoenzyme System | reconstituted DNA polymerase III holoenzyme replication, biochemical | Potency, µM (doses to about 57.1 µM), for the others: top-dose activity change, negative = inhibition | 0.25% of 71,000 active | AID 603, 2007; note: potency is the fitted concentration of half-maximal effect; % is set by controls: 0 for no effect and ±100 for the full control effect
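Reconstituted *E. coli* holoenzyme (0.35 nM Pol III, 1 nM beta, 154 nM SSB, 2 nM primase) was preincubated with compound for 15 min at RT. Synthesis on 1.4 nM ssM13Gori ran 35 min, then was stopped with PicoGreen/EDTA and read as dsDNA fluorescence.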
BRCT PPI green = qHTS Assay for Inhibitors of BRCT-Phosphoprotein Interaction (Green Fluorophore) | Breast cancer type 1 susceptibility protein (Homo sapiens), P38398 | Potency, µM (titrated, usually from 76.9 µM), for the others: at the top dose activity change, negative = inhibition, usual class: inhibitors | 0.05% of 75,000 active | BRCA1 BRCT-phosphopeptide binding, green fluorescence polarization;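 note: potency is the fitted concentration of half-maximal effect; plate controls were peptide without protein for full effect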
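Fluorescence polarization: His-tagged BRCT (~35 kDa BRCA1 C-terminus, 250 nM) bound to 100 nM fluorescein-labeled phosphorylated 10-aa BACH1 peptide, pH 7.3 phosphate buffer with DTT and Tween 20. Compounds incubated 12 min at room temperature; inhibition read as lowered polarization.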
Hsp90 Hop PPI = qHTS Assay for Disrupters of an Hsp90 Co-Chaperone Interaction. AlphaScreen TPR2A-His6 binding biotin-Hsp90 C-terminal peptide. Potency, µM (titrated, usually from 57 µM), for inactives: top-dose activity change, negative = inhibition. 0.44% of 71,000 active; active = well fitted curve in either direction with a large enough effect; inconclusive = small, poorly fitted or top-dose-only effect, or another doubt; note: potency is the fitted concentration of half-maximal effect; % is set by controls: 0 for no effect and ±100 for the full control effect
YjeE inh = qHTS Assay for Inhibitors of YjeE; purified YjeE enzyme, qHTS inhibition assay; Potency, µM; tRNA threonylcarbamoyladenosine biosynthesis protein TsaE (Escherichia coli (strain …; 0.05% of 71,000 active
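Purified YjeE (10 uM) with BODIPY Texas Red-labeled ADP probe (2 uM); compounds pin-transferred, 15 min at room temperature. Binding inhibition read as decreased fluorescence polarization; ADP titration as control.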
BRCT PPI red = qHTS Assay for Inhibitors of BRCT-Phosphoprotein Interaction (Red Fluorophore). BRCT-phosphopeptide binding, red fluorescence polarization. Potency, µM (top dose mostly 76.9 µM), for the others: top-dose activity change, negative = inhibition, usual class: inhibitors. 0.03% of 75,000 active. AID 892, 2007; note: % is set by controls: 0 for no effect and ±100 for the full control effect
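Rhodamine-labelled pBACH1 10-mer (100 nM) bound to BRCT domain (100 nM) at pH 7.3; compounds incubated 12 min room temperature, polarization read. Free peptide defines full inhibition; unlabelled decapeptide titrated as control.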
* hit, by the source's call; i = inactive; ? = inconclusive; / = no result shown; ! = a repeat was not active; [ ] = remark or other dose. Hits are enriched below; roughly 2.3% of the tested compounds scored in any of these assays. Unless noted, calls come from the whole dose curve; as a rule, active = well fitted curve in the direction sought with a large enough effect; inconclusive = small, poorly fitted or top-dose-only effect, or another doubt; inactive = no such curve, though single readings can be large; an effect the other way counts as inactive or inconclusive.

SMILES	Tau fil binding	Pol III holo inh	BRCT PPI green	Hsp90 Hop PPI	YjeE inh	BRCT PPI red
O=C(Nc1ccc(N2CCCC2)c(Cl)c1)c1ccco1	4µM*	-8%[11.4 µM]	0%	-22%[11 µM]	i	1%
C[C@H](NCCN(C)C)[C@@H]1CCC2C3CCc4cc(O)ccc4[C@H]3CCC21C (some centres undefined)	-4%[11.4 µM]	-9%[11.4 µM]	0%[15.4 µM]	-1%[11 µM]	i	1%[15.4 µM]
O=C(C[n+]1ccc2ccccc2c1)c1ccc2ccc3ccccc3c2c1	2µM*	-21%[11.4 µM]	-3%[15.4 µM]	-5%[11 µM]	i	2%[15.4 µM]
COC(=O)C1=C(C)NC(C)=C(C(=O)OCCN(C)Cc2ccccc2)[C@@H]1c1cccc([N+](=O)[O-])c1	32µM*	-3%	2%	-27%	i	-3%
COc1ccc(C(=O)O)cc1NS(=O)(=O)c1cccc2nsnc12	1%	-2%	0%	-1%	i	0%
O=S(=O)(NCCC1=CCCCC1)c1cccc2nsnc12	?	-1%	-3%	-3%	i	-1%
CN(C)CCNC(=O)c1ccc(-n2c(=O)c(=O)[nH]c3ccccc32)cc1	/	/	-4%	/	/	-3%
CO[C@H]1COC(=O)C/C=C\[C@H](C)[C@@H](NS(=O)(=O)c2ccc(C)cc2)COC(=O)CCC[C@@H]1C	/	/	1%[15.4 µM]	/	/	0%[15.4 µM]
CCCc1cc(=O)[nH]c(Nc2ccc(N3CCCCC3)cc2)n1	25µM*	-3%	-1%	-24%	i	0%
CCN(CC)CCN1C(=O)c2oc3ccccc3c(=O)c2C1c1cccc(Br)c1 (centres undefined)	25µM*	-3%	-2%	-7%	i	-1%
COc1ccc(Cn2c(-c3ccco3)nc3oc4ccccc4c(=O)c3c2=O)cc1	-7%	-9%	-2%	-1%	i	-1%
COCCOC(=O)C(C#N)c1nc2ccccc2nc1N1CCN(Cc2ccccc2)CC1 (centres undefined)	?	-4%	0%	-7%	i	0%
Cc1cc(C)nc(Nc2ccc(N3CCCC3)cc2)n1	16µM*	-2%	0%	?	i	1%
CCOC(=O)c1cnc2c(C(F)(F)F)cccc2c1N1CCOCC1	16µM*	-3%	-1%	-6%	i	1%
O=C(O)c1cncc(C(=O)O)c1	2%[11.4 µM]	-5%[11.4 µM]	-1%[15.4 µM]	-1%[11 µM]	i	0%[15.4 µM]
CCOc1ccc(OCc2ccc(C(=O)Nc3ccc(Cl)cn3)o2)cc1	59%	0%	3%	7%	i	1%
COc1ccc(-c2cc3nc(-c4ccccc4)cc(N4CCC5(CC4)OCCO5)n3n2)cc1	32%	-1%	-2%	16µM*	i	-2%
CN1CCc2cc(NC(=O)Nc3cccnc3)ccc21	-14%	-2%	2%	-18%	i	-2%
COc1ccc(NC(=O)N2CC3(CCN(C(=O)c4ccco4)CC3)C2)cc1	-2%	-5%	-4%	-3%	i	-1%
Cn1cc(-c2nc3cnc(OCc4ccccc4)nc3n(CCC#N)c2=O)c2ccccc21	112%	-9%	1%	-2%	i	0%
C=CCNC(=O)C(C#N)c1nc2ccccc2nc1N1CCN(Cc2ccccc2)CC1 (centres undefined)	73%	-1%	-4%	-2%	i	1%
COC1=C(OC)C(=O)c2ccccc2C1=O	-21%	-5%	-2%	-24%	i	0%
Cc1cnc(CNc2cc(-c3cccnc3)ncn2)cn1	-6%	1%	-1%	2%	i	0%
C[N+]1(CCCC[N+]2(C)CCCCCCC2)CCCCCCC1	0%[11.4 µM]	0%[11.4 µM]	-2%[15.4 µM]	-3%[11 µM]	i	0%[15.4 µM]
Cc1ccc(-c2nc3ccccc3[nH]2)s1	13µM*	-3%	-1%	-5%	i	0%
SMILES	Tau fil binding	Pol III holo inh	BRCT PPI green	Hsp90 Hop PPI	YjeE inh	BRCT PPI red
O=C(O)c1ccc(Cl)c2c1C1C=CCC1C(c1ccccn1)N2 (centres undefined)	i	?	32µM*	?	40µM*	32µM*
COc1cc(-c2ccc(N=Nc3ccc4c(S(=O)(=O)O)cc(S(=O)(=O)O)c(N)c4c3O)c(OC)c2)ccc1N=Nc1ccc2c(S(=O)(=O)O)cc(S(=O)(=O)O)c(N)c2c1O	13µM*	2.5µM*	40µM*!	4µM*!	50µM*	?
Cn1c(-c2ccccc2)cc2c3no[n+]([O-])c3ccc21	10µM*	-1%	-4%	-13%	i	-4%
O=C(O)CC[C@@H](NC(=O)c1ccccc1C(=O)O)C(=O)O	0%	7%	-3%	-9%	i	1%
Cc1ccccc1C	-10%	-4%	-2%	-4%	i	-1%
CN(C)c1ccc(NC(=O)Cn2ncn3c(cc4ccccc43)c2=O)cc1	13µM*	4%	1%	-15%	i	-2%
O=C(O)[C@@H](O)[C@@H](O)[C@@H](O)[C@@H](O)C(=O)O (tested in a mixture with another compound)	4%[25.6 µM]	2%[25.6 µM]	-1%[34.4 µM]	-3%[26 µM]	i	-4%[34.4 µM]
O=c1[nH]c2c(cc1CNCCN1CCOCC1)c(-c1cccc(F)c1)nn2-c1ccccc1	?	-7%	11%	?	i	16%
CC1(C(=O)Nc2nccs2)Cc2ccccc2C(=O)O1 (centres undefined)	13µM*	-5%	1%	-22%	i	-3%
N#Cc1c(-n2cccc2/C=N/O)sc2c1CCCC2	-8%	-1%	0%	-9%	i	2%
CC(=O)c1cccc(NC(=O)C2CCN(S(=O)(=O)c3c(C)n[nH]c3C)CC2)c1	25µM*	-4%	-1%	-4%	i	1%
COC(=O)c1ccc(C(/C=C/[C@@H](C)C(=O)N(C)C)NC(=O)OCc2ccccc2)cc1 (some centres undefined)	4%	-4%	-2%	-2%	i	-2%
CCN(CC)c1ccc(NC(=O)c2cccc(C)c2OC)c(C)c1	25µM*	-1%	-5%	-20%	i	-7%
O=C(N/N=C\c1ccccc1O)c1ccccc1O	32µM*	?	11%	10µM*	i	-2%
O=C1c2ccccc2C(Nc2ccc3c(c2)OCO3)N1Cc1ccco1 (centres undefined)	13µM*	2%	-1%	?	i	0%
CCN(Cc1cc2ccccc2[nH]c1=O)S(=O)(=O)c1ccccc1	13µM*	-3%	-2%	-3%	i	-1%
COc1ccc(NC2c3ccccc3C(=O)N2Cc2ccco2)cc1OC (centres undefined)	-18%	-5%	-3%	-11%	i	0%
O=C1C(C2=C(O)c3ccccc3C2=O)=Nc2ccccc21	6.3µM*	-9%	-1%	?	i	1%
